Drawing on PubChem BioAssay (NCI), this text covers growth for 15 compounds.

This is part of a sample that, as a whole, favours compounds with a hit. Of some 83,000 tested, about 20% had one in any assay.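 Activity criterion: percent growth below 10, measured after cells in 96-well plates were exposed to a single compound concentration for 48 hours.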 Values without a mark were called inactive. Activity calls are given as the source filed them.

Among the test systems are HCT-15 colon; HT29 colon; SNB-19 CNS; U251 CNS; PC-3 prostate; SK-MEL-5 melanoma; UACC-62 melanoma; LOX IMVI melanoma; SK-MEL-28 melanoma; SNB-75 CNS.
Assay in all cases: NCI-60 one-dose screen, 48 h (100 = growth as untreated, 0 = no growth, -100 = all killed)
What all share (conditions): 10 µM unless noted

On to `N#Cc1c(-c2ccccc2)cc(-c2ccccc2)n(CCC(=O)O)c1=O`, for which the growth in the assay with HCT-15 colon was 29.7%; in the assay with HT29 colon it was 19.3%; in the assay on SNB-19 CNS it was 56.1%; in the assay with U251 CNS it was 38.2%; with PC-3 prostate, 75.3%; with SK-MEL-5 melanoma, 3.86% (active). Further, the growth is 32.3% in the assay on UACC-62 melanoma, 51% with LOX IMVI melanoma and 57.3% with SK-MEL-28 melanoma.
On to `O=C(Nc1cccc(Cl)c1)Nc1cccc(Cl)c1`, for which the growth was 60.9% in the assay with HCT-15 colon; 82.1% with HT29 colon; 94.7% with SNB-75 CNS; 63.5% with U251 CNS; 79.2% with SK-MEL-5 melanoma; 43.7% in the assay with UACC-62 melanoma. Moreover, the results for the growth in the assay with LOX IMVI melanoma and in the assay on SK-MEL-28 melanoma were 89.1% and 95%, respectively.
On to `O=C(Nc1nc2ccc(OC(F)(F)F)cc2s1)c1ccc(F)cc1`, for which the growth in the assay with HCT-15 colon was 12%; in the assay on HT29 colon it was 15.7%; in the assay with SNB-19 CNS it was 12.3%; in the assay on U251 CNS, 6.58% (active); in the assay with PC-3 prostate, 12.4%; in the assay with SK-MEL-5 melanoma, -7.36% (active). Further, the growth in the assay on UACC-62 melanoma was 7.77% (active); with LOX IMVI melanoma, 11.3%; in the assay with SK-MEL-28 melanoma it was 33.5%.
Consider `CCCn1c(N)c(C(=O)CNc2ccc(I)cc2)c(=O)[nH]c1=O`, for which the growth in the assay on HCT-15 colon is 22.7%; with HT29 colon, 41.7%; in the assay on SNB-75 CNS it was 81.8%; in the assay on SNB-19 CNS, 88.7%; in the assay with SK-MEL-5 melanoma, 60.2%; in the assay on UACC-62 melanoma it was 37.1%. Besides, the growth in the assay on LOX IMVI melanoma is 18.7%; in the assay with SK-MEL-28 melanoma it was 51.7%.
For the compound `BrC1CC(Br)c2c1c1c(c3c2C(Br)CC3Br)C(Br)CC1Br` (configuration not stated), the growth is 97.6% in the assay with HCT-15 colon; 86.7% in the assay with HT29 colon; 68.6% in the assay on SNB-75 CNS; 88.7% in the assay on U251 CNS; 81.5% in the assay with PC-3 prostate; 82.4% with UACC-62 melanoma. Moreover, the results for the growth in the assay on LOX IMVI melanoma and with SK-MEL-28 melanoma were 73.7% and 119%, respectively.
Consider `COc1ccc(CNC(=O)c2c(C)n([O-])c3ccccc3[n+]2=O)cc1`, for which the growth is 103% in the assay with HCT-15 colon; 102% with HT29 colon; 79.9% with SNB-75 CNS; 97.7% with SNB-19 CNS; 86.3% in the assay with PC-3 prostate; 96.8% in the assay with UACC-62 melanoma. Further, the values for the growth with LOX IMVI melanoma and in the assay on SK-MEL-28 melanoma were 96.8% and 104%, respectively.
Turning to `CC(NC(=O)Oc1cccc2ccccc12)c1ccccc1` (configuration not stated), the growth was 100% in the assay with HCT-15 colon; 104% with HT29 colon; 87.4% in the assay with SNB-75 CNS; 90.7% in the assay on U251 CNS; 84.9% with PC-3 prostate; 97% in the assay with SK-MEL-5 melanoma. The growth is 89.2% in the assay with UACC-62 melanoma, 87.2% in the assay on LOX IMVI melanoma and 110% in the assay with SK-MEL-28 melanoma.
For `COP(=O)(OC)C(c1ccc(O)cc1)(c1ccc(O)cc1)c1ccc(O)cc1`, the growth in the assay with HCT-15 colon is 102%; in the assay with HT29 colon it was 110%; in the assay on SNB-75 CNS, 112%; in the assay on U251 CNS, 105%; in the assay on SK-MEL-5 melanoma it was 87.3%; with UACC-62 melanoma, 98.7%. In addition, the growth in the assay with LOX IMVI melanoma is 103%; in the assay with SK-MEL-28 melanoma, 118%.
`O=C(/C=C/c1cccc(O)c1)c1cccc(-n2cc(-c3ccccc3)[nH]c2=O)c1`: the growth was -18.9% (active) in the assay on HCT-15 colon; 9.73% (active) in the assay with HT29 colon; 41.2% with SNB-75 CNS; -77% (active) in the assay with U251 CNS; 55.3% in the assay with SK-MEL-5 melanoma; 55.7% in the assay with UACC-62 melanoma. The growth with LOX IMVI melanoma is -69.5% (active); in the assay with SK-MEL-28 melanoma, 30.8%.
For the compound `COc1cc(/C=C2\SC(N3CCCCC3)=NC2=O)ccc1OCCCCCCOc1ccc(/C=C2\SC(N3CCCCC3)=NC2=O)cc1OC`, the growth is 25.5% with HCT-15 colon; -13.8% (active) in the assay on HT29 colon; 18.8% with SNB-75 CNS; -3.37% (active) with U251 CNS; 34% in the assay on PC-3 prostate; 10.3% in the assay on SK-MEL-5 melanoma. The growth in the assay on UACC-62 melanoma was 17.6%; in the assay on LOX IMVI melanoma, -44.7% (active); in the assay with SK-MEL-28 melanoma it was 12.7%.
For `COc1ccc(C2=NN(C(N)=S)C(c3ccc4c(c3)OCO4)C2)cc1` (configuration not stated), the growth with HCT-15 colon is 23.2%; in the assay with HT29 colon, 7.46% (active); in the assay with SNB-75 CNS it was 26.5%; in the assay with U251 CNS it was 21.6%; with PC-3 prostate, 33.3%; in the assay with UACC-62 melanoma, 43.6%. Moreover, the figures for the growth with LOX IMVI melanoma and in the assay with SK-MEL-28 melanoma were -18.2% (active) and 75.4%, respectively.
As to `O=C1/C(=C/c2cccc(Cl)c2)CCc2ccccc21`, the growth in the assay with HCT-15 colon is 93.7%; in the assay with HT29 colon it was 91.2%; in the assay on SNB-75 CNS, 72.5%; in the assay with SNB-19 CNS, 87.1%; in the assay with PC-3 prostate, 89.7%; with SK-MEL-5 melanoma it was 101%. Further, the growth with UACC-62 melanoma was 97.7%; in the assay with LOX IMVI melanoma, 90.9%; in the assay with SK-MEL-28 melanoma, 106%.
Regarding `Cc1c2oc3c(C)ccc(C(=O)OC(C)C4NC(=O)C(C(C)C)N(C)C(=O)CN(C)C(=O)C5CCCN5C(=O)C(C(C)C)NC4=O)c3nc-2c(C(=O)OC(C)C2NC(=O)C(C(C)C)N(C)C(=O)CN(C)C(=O)C3CCCN3C(=O)C(C(C)C)NC2=O)c(N)c1=O` (configuration not stated), the growth is 7.36% (active) with HCT-15 colon; -29.2% (active) with HT29 colon; -73.8% (active) with SNB-75 CNS; 14.8% in the assay with U251 CNS; 10.4% in the assay with PC-3 prostate; -71% (active) in the assay on UACC-62 melanoma. For the same compound, the growth with LOX IMVI melanoma was 4.35% (active); with SK-MEL-28 melanoma, -20.8% (active).
For the compound `N#CSCC1CC(O)(c2ccccc2)C(c2ccccc2)C(c2ccc(Cl)cc2)O1` (configuration not stated), the growth is -64.6% (active) in the assay with HCT-15 colon; 1.18% (active) in the assay on HT29 colon; 37.5% with SNB-75 CNS; -31.1% (active) with U251 CNS; -6.02% (active) in the assay on PC-3 prostate; -87.4% (active) with SK-MEL-5 melanoma. For the same compound, the growth in the assay on UACC-62 melanoma is -90.5% (active); in the assay on LOX IMVI melanoma it was -97.4% (active); with SK-MEL-28 melanoma, -84% (active).
Consider `O=C(NCCNC(=O)Oc1cccc2ccccc12)Oc1cccc2ccccc12`, for which the growth in the assay on HCT-15 colon is 99.6%; in the assay on HT29 colon, 108%; with SNB-75 CNS it was 89.5%; in the assay with U251 CNS, 116%; in the assay on PC-3 prostate, 78.5%; in the assay with SK-MEL-5 melanoma, 85.9%. Moreover, the growth is 91.1% in the assay on UACC-62 melanoma, 81.9% with LOX IMVI melanoma and 128% in the assay on SK-MEL-28 melanoma.
